An excerpt weighted towards active compounds, which were near 0.54% of everything screened.
PvdQ acylase – P. aeruginosa PvdQ acylase inhibitors, primary screen, biochemical, fluorescence, plate reader and imaging, single point | PvdQ acylase [Pseudomonas aeruginosa LESB58] | inhibition, % at 10 µM | 340,000 tested, 0.063% active | purified PvdQ acylase; in the data active = inhibition above about 30%, passing the limit was not always enough;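 also: 0% = vehicle neutral wells and 100% = reference inhibitor wells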
ERp5 inh – inhibitors of ERp5-driven insulin aggregation, primary screen, biochemical, turbidity, absorbance 650 nm, single point; Protein disulfide-isomerase A6 (Homo sapiens), Q15084; 90 min; inhibition, % at 9.99 µM; 350,000 tested, 0.05% active; AID 651711, 2012;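 active = mean replicate inhibition above about 25%, with every replicate also reaching it, limit read from the data, passing the limit was not always enough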
PDI inh – inhibitors of human PDI, primary screen, biochemical, turbidity, single point, plate reader; 350,000 tested, 0.052% active; AID 588391, 2011; inhibition, % at 10 µM; PDI insulin aggregation turbidity, A650, 90 min;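 active = mean inhibition across replicates of 30% or more, whatever share of single replicates reach that level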
Rtt109 Vps75 – inhibitors of C. albicans Rtt109/Vps75 HAT, primary screen, biochemical, ThioGlo CoA-SH fluorescence, plate reader; Histone acetyltransferase RTT109 (Candida albicans (strain SC5314 / ATCC MYA-2876)), …; 330,000 tested, 0.16% active; purified Rtt109/Vps75, 4 h; inhibition, % at 34.9 µM;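 active = inhibition of at least 50% in every replicate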
Target sequence (Q5AAJ8 whole entry, looked up): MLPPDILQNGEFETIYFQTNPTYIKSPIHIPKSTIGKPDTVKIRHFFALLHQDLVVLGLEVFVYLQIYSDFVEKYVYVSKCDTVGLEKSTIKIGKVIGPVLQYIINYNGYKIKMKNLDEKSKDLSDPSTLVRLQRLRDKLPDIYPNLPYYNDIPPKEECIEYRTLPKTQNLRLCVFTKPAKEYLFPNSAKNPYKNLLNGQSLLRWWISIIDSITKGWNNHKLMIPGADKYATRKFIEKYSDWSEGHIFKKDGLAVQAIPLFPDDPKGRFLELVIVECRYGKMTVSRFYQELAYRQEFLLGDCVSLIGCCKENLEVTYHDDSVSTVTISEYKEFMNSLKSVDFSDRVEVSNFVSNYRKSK
Efflux pump inh – inhibitors of Candida efflux pumps in yeast, primary screen, S. cerevisiae, Nile Red, multiplex | S. cerevisiae Candida pump triplex | inhibition, % at 10 µM | 330,000 tested, 0.44% active | AID 485275, 2010;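 active = plate passing quality check with inhibition over a set limit, or well fluorescence over plate mean plus 4 SD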;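 also: Nile Red retained in pooled yeast measured as flow cytometry median fluorescence; 0% = buffer negative control and 100% = Enniatin B positive control; higher means more Nile Red kept so more efflux inhibition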
Active calls of the source: *; ? = inconclusive; . = no result shown; ! = not active in a repeat.

SMILES | PvdQ acylase | ERp5 inh | PDI inh | Rtt109 Vps75 | Efflux pump inh
CC(=O)Nc1ccc(S(=O)(=O)NCCSCc2ccco2)cc1 | 16 | 1 | -2 | -7 | 0
NC(=O)[C@H]1[C@@H]2C(=O)O[C@@H](c3ccccc3)[C@@H](c3ccccc3)N2[C@@H](c2ccc(O)cc2)[C@]12C(=O)Nc1ccc(C#CC3(O)CCCCCC3)cc12 | . | 1 | . | . | .
O=C1CC(Cc2ccccc2)C(=O)N1Cc1ccco1 (stereo not given) | -12 | . | 1 | 1 | 0
CC(C)(O)c1cn([C@@H]2C[C@@H]3O[C@@H](CO)CC[C@@H]3O[C@@H]2CCc2ccc(-c3ccncc3)cc2)nn1 | . | 0 | . | . | .
CCOC(=O)C1(CCOc2ccccc2)CCN(Cc2ccc(O)c(Cl)c2)CC1 | -21 | 0 | 111* | 7 | 0
CCCOc1ccc(C(=O)CCC(=O)OCC(=O)Nc2cccc(S(N)(=O)=O)c2)cc1 | 49* | 4 | -1 | -3 | .
C[C@@H]1O[C@@H](Oc2c(-c3ccc(O)c(O)c3)oc3cc(O)cc(O)c3c2=O)[C@H](O)[C@H](O)[C@H]1O | -14 | 2 | 73* | 16 | -1
COc1cc(C2C(C(C)=O)=C(O)C(=O)N2CCc2c[nH]c3ccccc23)ccc1O (stereo not given) | 9 | . | 41* | 0 | 0
Cc1ccc2c(c1)C1C3CCC(C3)C1S(=O)N2 (stereo not given) | 57* | -2 | 1 | -9 | 0
CCCNC(=O)C[C@@H]1C[C@@H]2c3cc(NS(C)(=O)=O)ccc3O[C@@H]2[C@H](CO)O1 | . | 32* | . | . | .
CC(=O)Nc1ccc(NC(=O)CSc2nc(=O)n3cccc(C)c3n2)cc1 | 3 | 8 | 32* | 6 | 0
COC(=O)C[C@H]1C[C@H]2c3cc(NC(=O)Cc4ccncc4)ccc3O[C@H]2[C@H](CO)O1 | . | 61* | . | . | .
C[C@@H]1CCCCO[C@H](CN(C)S(=O)(=O)c2cccs2)[C@@H](C)CN([C@@H](C)CO)C(=O)c2cc(N(C)C)ccc2O1 | . | 1 | . | . | .
O=C(COC(=O)/C=C/c1cccc(Br)c1)NC1CCCCCC1 | 42* | -7 | -13 | -5 | 0
Cc1cc(Cl)ccc1NC(=S)N1CCN(C(=O)C2CCCO2)CC1 (stereo not given) | -11 | . | -10 | 8 | 3
O=c1c2ccccc2sc2ccc(NCCCN3CCOCC3)cc12 | -12 | -2 | 1 | 14 | 0
C[C@@H]1CN([C@H](C)CO)C(=O)Cc2cc(NC(=O)Cc3cn(C)c4ccccc34)ccc2O[C@H]1CN(C)Cc1ccc(C(F)(F)F)cc1 | . | -2 | . | . | .
COC(=O)c1cccc(N2C(=O)C(Cl)=C(N3CCOCC3)C2=O)c1 | 5 | . | 2 | 115* | 0
COc1cc([N+](=O)[O-])cc(/C=N/NC(=O)CSc2nnc(-c3ccccc3)n2C)c1O | . | . | . | . | 0
CCOC(=O)c1ccc(N2C(=O)CC(SCC(=O)Nc3ccc(S(N)(=O)=O)cc3)C2=O)cc1 (stereo not given) | -9 | -1 | -3 | . | 0
Cc1cc(C)nc(NS(=O)(=O)c2ccc(NC(=O)CSc3ncn[nH]3)cc2)n1 | -16 | -4 | 15 | -25 | 0
Cc1c(/C=C/C(=O)c2ccccc2)cnn1C | 0 | . | -10 | 4 | 0
C[C@@H]1CN([C@H](C)CO)S(=O)(=O)c2ccc(-c3ccc(F)cc3)cc2O[C@@H]1CN(C)CC1CC1 | . | 27* | . | . | .
Cc1nnc(SC2CC(=O)N(c3ccccc3)C2=O)s1 (stereo not given) | -5 | . | ? | 100* | 0
COc1cc(C(=O)NC2CCCc3c2cnn3-c2ccccc2F)cc(OC)c1OC (stereo not given) | 7 | 0 | 0 | 13 | 0
SMILES | PvdQ acylase | ERp5 inh | PDI inh | Rtt109 Vps75 | Efflux pump inh
CCCNC(=O)Cn1sc2nc(C)cc(C)c2c1=O | -3 | -2 | 5 | 113* | 0
O=[N+]([O-])c1ccc(Cl)c(S(=O)(=O)Nc2ccc(-c3ccc(N4CCOCC4)nn3)cc2)c1 | 0 | 6 | -6 | 10 | 0
COc1cccc(C(=O)Nc2ccc3c(c2)C(=O)N(C)[C@@H]2CC[C@H](CC(=O)NCC(F)(F)F)O[C@@H]2CO3)c1 | . | 0 | . | . | .
CN1CCN(NC(=O)Nc2ccc([N+](=O)[O-])cc2)CC1 | -7 | -6 | 5 | -1 | 0
NC(CO)C(=O)NNCc1ccc(O)c(O)c1O (stereo not given) | -4 | -3 | 5 | 79*! | 0
O=C(c1c(O)cc(O)cc1O)C1c2c(cc(O)c3c2O[C@H](c2ccc(O)cc2)[C@@H](O)C3)OC1c1ccc(O)cc1 (stereo not given in full) | -10 | -1 | 53* | 8 | 0
COc1ccc2c3c(n(C)c2c1)[C@@H](CO)N(C(=O)C1CC1)CC31CN(C(=O)CN(C)C)C1 | . | 3 | . | . | .
Cc1noc(C)c1COc1ccccc1C(=O)N1CCN(c2cccc(Cl)c2)CC1 | -6 | -1 | -3 | 2 | 0
CCn1c(/C=C/c2ccc(O)cc2)nc2ccccc2c1=O | 3 | 1 | -1 | 5 | 0
COc1ccc(CNC(=O)c2cccs2)cc1 | -14 | . | -3 | -10 | 0
O=C(Nc1nnc(-c2cccc(F)c2)s1)Nc1ccccc1F | 9 | 2 | 2 | . | 0
CO[C@H]1CN(C)C(=O)c2cc(NC(=O)C3CCCC3)ccc2OC[C@@H](C)N(C)C[C@H]1C | . | 2 | . | . | .
CO[C@H]1CN(C)C(=O)c2cc(NC(=O)Nc3ccccc3)ccc2OC[C@H](C)N(C(=O)CN(C)C)C[C@H]1C | . | 2 | . | . | .
CN1C(=O)c2cc(NC(=O)c3ccc(Cl)cc3)ccc2OC[C@@H]2O[C@@H](CC(=O)NCc3cccc(F)c3)CC[C@@H]21 | . | 1 | . | . | .
CC(C)NC(=O)N1CC2(C1)[C@@H](c1ccccc1)[C@H](CO)N2C(=O)C1CC1 | . | 4 | . | . | .
CCCCCCCCCCCCCCCC[n+]1cccc(C(=O)N(CC)CC)c1 | 7 | 5 | 11 | 74*! | 3
CCC(=O)N1[C@@H]2Cn3c(ccc(/C=C/c4ccccc4)c3=O)[C@H]1[C@@H](C(=O)N(C)C)[C@@H]2CO | . | 4 | . | . | .
COC(=O)C[C@@H]1C[C@H]2c3cc(NC(=O)Cc4ccncc4)ccc3O[C@H]2[C@H](CO)O1 | . | -6 | . | . | .
Cc1cc(C)nc(NS(=O)(=O)c2ccc(NC(=O)c3ccc(N4C(=O)CCC4=O)cc3)cc2)n1 | 44* | . | 6 | 3 | 0
CC1=CC(=O)c2c(O)ccc(O)c2C1=O | . | . | . | . | 1.0*
CCC(=O)Nc1ccc2c(c1)OC[C@@H](C)N(C(=O)c1cccnc1)C[C@H](C)[C@H](OC)CN(C)C2=O | . | 8 | . | . | .
CCc1nnc(NC(=O)CSc2nnc(C3CCCCC3)n2-c2cccc(Cl)c2)s1 | -15 | . | 1 | 59* | 0
Cc1nn(S(=O)(=O)c2ccc(C(C)C)cc2)c(C)c1S(=O)(=O)N1CCOCC1 | 4 | 1 | 6 | 54* | 0
COc1ccc(C2c3ccc(O)cc3Oc3ncn4nc(-c5cccnc5)nc4c32)cc1OC (stereo not given) | -7 | 11 | 41* | -5 | 0

Source: PubChem BioAssay (several laboratories)
